The results in this text go back to PubChem BioAssay AID2263 (National Center for Advancing Translational Sciences (NCATS), 2010).

Molecules are shown by their SMILES. The list shows a part of the results. Results filed as inconclusive are left out. Activity calls are given as the source filed them. The call rests on the fitted dose curve; in most records, active means well fitted inhibition curve with a large enough effect; inconclusive means small, poorly fitted or top-dose-only effect, or effect the other way; inactive means flat fitted curve, though single readings scatter.

This assay deals with Pyruvate kinase PKM (Homo sapiens) (UniProt P14618). As to the kind of experiment: Confirmation Concentration-Response Assay for Inhibitors of Human Muscle isoform 2 Pyruvate Kinase. The note with it: purified hPK-M2, Kinase-Glo ATP luminescence, 1 h; series mostly up to 57.5 µM. An excerpt: NIH Chemical Genomics Center [NCGC] Matthew G. Vander Heiden, M.D., Ph.D. [Harvard Medical School, 77 Avenue Louis Pasteur, Boston, MA 02115] MLPCN Grant: 1 R03 MH085679-01 NCGC Assay Overview: Human pyruvate kinase muscle 2 (hPK-M2) enzyme was supplied as a highly purified (>95% pure) preparation from Harvard Medical School and assayed for its ability to generate ATP from ADP using phosphoenolpyruvate (PEP) as a substrate. ATP generation was detected in a coupled reaction by luciferase-mediated luminescence, an ATP-dependent process. Pyruvate kinase substrates, PEP and ADP, were present in the assay at Km and approximately 10-fold below Km respectively. The enzyme was assayed at an intermediate level of activity to screen for both inhibitors and activators.
Chain of Pyruvate kinase PKM (Homo sapiens) (P14618 whole entry, looked up, canonical isoform): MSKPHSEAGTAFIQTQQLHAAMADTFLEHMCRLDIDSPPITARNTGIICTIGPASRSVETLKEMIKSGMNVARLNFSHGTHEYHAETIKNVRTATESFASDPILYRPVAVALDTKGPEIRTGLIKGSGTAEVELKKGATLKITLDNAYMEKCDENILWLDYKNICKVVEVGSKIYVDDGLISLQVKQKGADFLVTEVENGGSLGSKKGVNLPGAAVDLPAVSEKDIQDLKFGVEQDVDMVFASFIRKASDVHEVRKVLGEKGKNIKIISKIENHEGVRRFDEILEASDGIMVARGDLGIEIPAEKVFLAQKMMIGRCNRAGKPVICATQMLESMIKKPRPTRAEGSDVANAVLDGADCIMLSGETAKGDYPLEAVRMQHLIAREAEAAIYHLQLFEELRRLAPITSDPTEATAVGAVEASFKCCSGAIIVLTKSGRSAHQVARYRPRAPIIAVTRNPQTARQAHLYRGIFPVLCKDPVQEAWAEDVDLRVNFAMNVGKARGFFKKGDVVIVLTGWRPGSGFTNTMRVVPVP
NCGC Assay Protocol Summary: Three uL of substrate mix (at r.t.) in assay buffer (50 mM Imidazole pH7.2, 50 mM KCl, 7 mM MgCl2, 0.01% Tween 20, 0.05% BSA) was dispensed into white solid bottom 1,536 well microtiter plates so that the final concentrations of substrates in the assay were 0.1 mM ADP and 0.5 mM PEP. 23 nL of compound were delivered by a pin tool and 1 uL of enzyme mix in assay buffer (4 degree Celsius) was added. […] Two uL of detection mix (Kinase-Glo, Promega; at 4 degree Celsius protected from light) was added and luminescence read by a ViewLux (Perkin Elmer) at 5 second exposure/plate. […]
For orientation: In Kinase-Glo more light means more ATP remaining.
Consider `Cc1ccc(-c2nc3ccccn3c2Nc2ccc(F)cc2)o1`, for which the call was inactive.
